According to PubChem BioAssay:
Activity calls are given as the source filed them. Unless noted, how the calls were made is not given here.

Tests used:
[1] = A549 cell viability effects, profiling panel, calcein-AM fluorescence, 48 h, basal (AID 1162); conditions: higher = more signal; further: test concentration not given here
[2] = adipocyte viability effects, profiling panel, cell-based, 3T3-L1 adipocytes, calcein-AM fluorescence, 48 h, basal (AID 1163); conditions: 3T3-L1 adipocytes viability, higher = more signal; further: test concentration not given here
[3] = HepG2 cell viability effects, profiling panel, calcein-AM fluorescence, 48 h, basal (AID 1164); conditions: higher = more signal; further: test concentration not given here
[4] = MM1S cell viability effects, profiling panel, calcein-AM fluorescence, 48 h, basal (AID 1165); conditions: higher = more signal;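 further: viability of MM1S multiple myeloma cells under basal unstimulated conditions; test concentration not given here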
[5] = basal RPMI8226 viability, no added stimulus, profiling panel, cell-based, calcein-AM fluorescence, 48 h, PK04 Diversity Set (AID 1166); conditions: RPMI8226 myeloma viability, higher = more signal;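 further: cells grown under basal conditions without added stimulus; test concentration not given here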
[6] = basal HepG2 mitochondrial membrane potential changes, profiling panel, cell-based, JC-1 fluorescence, 24 h, 100 nL compound (AID 1167); conditions: higher = more signal; further: test concentration not given here
[7] = basal 3T3-L1 adipocyte mitochondrial potential changes, profiling panel, cell-based, JC-1 fluorescence, 3T3-L1 adipocytes, 24 h, 100 nL compound (AID 1168); conditions: JC-1 mitochondrial fluorescence, higher = more signal, called active from +8 up or from −8 down; further: test concentration not given here
[8] = basal RPMI8226 mitochondrial membrane potential changes, profiling panel, cell-based, JC-1 fluorescence, 24 h, 100 nL compound (AID 1169); conditions: RPMI8226 myeloma, JC-1 mitochondrial potential fluorescence, higher = more signal; further: test concentration not given here
[9] = basal MM1S mitochondrial membrane potential changes, profiling panel, cell-based, JC-1 fluorescence, 24 h, 100 nL compound (AID 1170); conditions: higher = more signal; further: test concentration not given here
[10] = A549 lung cancer cell viability effects, profiling panel, resazurin fluorescence, 24 h, PK04 Diversity Set (AID 1171); conditions: higher = more signal, called active from +8 up or from −8 down; further: test concentration not given here
[11] = HepG2 liver cancer cell viability effects, profiling panel, resazurin fluorescence, 24 h, PK04 Diversity Set (AID 1172); conditions: higher = more signal; further: test concentration not given here
[12] = basal S. cerevisiae growth modulation, no modifier, primary screen, OD600, strain BY4716, 24 h, basal condition (AID 1173); conditions: OD600, 24 h, higher = more signal, called active from +8 up or from −8 down
[13] = MM1S myeloma cell viability, profiling panel, resazurin fluorescence, basal, 24 h, PK04 Diversity Set (AID 1174); conditions: higher = more signal, called active from +8 up or from −8 down;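 further: MM1S multiple myeloma cell line; test concentration not given here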
[14] = biological target: Dihydroorotate dehydrogenase (quinone), mitochondrial (Plasmodium falciparum (isolate 3D7)) (UniProt Q08210); test: PfDHODH enzyme inhibitors, primary screen, biochemical, C-terminal His tag, absorbance 600 nm (AID 1175); conditions: DCIP absorbance 600 nm, higher = more signal, called active from +8 up or from −8 down;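 further: recombinant parasite enzyme with a five histidine tag at its C terminus; test concentration not given here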
[15] = P. aeruginosa biofilm formation inhibitors, primary screen, strain PAO1, LB-PBS medium, absorbance 600 nm (AID 1176); further: test concentration not given here; conditions: P. aeruginosa PAO1 growth/biofilm, A600, 12 h; higher = more signal
[16] = S. cerevisiae RM11-1a growth modifiers, primary screen, strain RM11-1a, OD600, basal, 24 h (AID 1177); conditions: OD600, 24 h, higher = more signal, called active from +8 up or from −8 down;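 further: cultures grown under basal conditions with no added stressor; test concentration not given here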
[17] = E. coli acrAB mutant growth effects, primary screen, E. coli filamentation inducers, strain DRC39, OD650, 24 h (AID 1178); conditions: higher = more signal, called active from +8 up or from −8 down;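 further: growth measured as culture turbidity by optical density at 650 nm; test concentration not given here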
[18] = E. coli acrAB mutant growth effects, primary screen, E. coli filamentation inducers, strain DRC39, OD650, 48 h (AID 1179);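 further: screen aims at cell division blockers that make cells filament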; conditions: E. coli DRC39 delta-acrAB growth, higher = more signal, called active from +8 up or from −8 down
[19] = RPMI8226 myeloma cell viability, profiling panel, resazurin fluorescence, basal, 24 h, PK04 Diversity Set (AID 1180); conditions: higher = more signal;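 further: RPMI8826 multiple myeloma cell line at 5000 cells per well; test concentration not given here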
[20] = biological target: E3 ubiquitin-protein ligase XIAP (Homo sapiens) (UniProt P98170); test: XIAP binders, primary screen, biophysical, small-molecule microarray, fluorescence 635 nm (AID 1181); conditions: small-molecule microarray binding, higher = more signal;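 further: score merges 667 nm emission and signal to noise over triplicate slides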
E3 ubiquitin-protein ligase XIAP (Homo sapiens), sequence (P98170 whole entry, looked up): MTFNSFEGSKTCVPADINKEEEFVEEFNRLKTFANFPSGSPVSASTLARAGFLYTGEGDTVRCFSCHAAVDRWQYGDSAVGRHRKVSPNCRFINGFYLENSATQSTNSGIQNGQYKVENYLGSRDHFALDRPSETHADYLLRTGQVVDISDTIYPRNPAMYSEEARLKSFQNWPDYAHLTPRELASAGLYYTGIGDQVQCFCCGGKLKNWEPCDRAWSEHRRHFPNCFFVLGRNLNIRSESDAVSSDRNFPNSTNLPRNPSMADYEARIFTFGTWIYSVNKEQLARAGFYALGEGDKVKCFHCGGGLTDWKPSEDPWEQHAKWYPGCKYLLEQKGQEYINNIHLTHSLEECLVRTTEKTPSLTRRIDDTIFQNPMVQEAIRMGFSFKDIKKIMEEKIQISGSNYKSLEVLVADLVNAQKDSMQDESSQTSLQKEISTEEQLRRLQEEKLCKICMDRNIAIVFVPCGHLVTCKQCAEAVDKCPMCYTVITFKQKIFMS

Dihydroorotate dehydrogenase (quinone), mitochondrial (Plasmodium falciparum (isolate 3D7)), sequence (Q08210 whole entry, looked up): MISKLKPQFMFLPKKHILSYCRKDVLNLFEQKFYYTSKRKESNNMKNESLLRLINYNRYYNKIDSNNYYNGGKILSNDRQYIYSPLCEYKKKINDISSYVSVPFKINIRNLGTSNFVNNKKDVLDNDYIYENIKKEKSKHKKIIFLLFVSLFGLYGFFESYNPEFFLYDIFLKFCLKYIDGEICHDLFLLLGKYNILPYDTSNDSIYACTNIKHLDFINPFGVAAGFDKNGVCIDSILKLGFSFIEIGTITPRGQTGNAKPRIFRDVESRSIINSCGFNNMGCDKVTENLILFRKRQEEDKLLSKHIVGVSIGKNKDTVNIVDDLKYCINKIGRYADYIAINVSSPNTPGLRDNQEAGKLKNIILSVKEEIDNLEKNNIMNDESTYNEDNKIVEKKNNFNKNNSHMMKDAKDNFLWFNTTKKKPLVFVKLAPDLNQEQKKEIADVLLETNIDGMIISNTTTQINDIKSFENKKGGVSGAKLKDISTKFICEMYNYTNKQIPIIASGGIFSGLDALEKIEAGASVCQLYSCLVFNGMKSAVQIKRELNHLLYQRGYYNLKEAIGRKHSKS

Compound	z-score [1]	z-score [2]	z-score [3]	z-score [4]	z-score [5]	z-score [6]	z-score [7]	z-score [8]	z-score [9]	z-score [10]	z-score [11]	z-score [12]	z-score [13]	composite z-score [14]	z-score [15]	z-score [16]	z-score [17]	z-score [18]	z-score [19]	composite z-score [20]
COCCCN1C(=O)[C@@]2(c3ccc([N+](=O)[O-])cc3)CC(=O)N(CC34CC5CC(CC(C5)C3)C4)[C@@H]2c2ccc(CO)cc21	0.555	-0.731	1.07	0.657	1.12	0.722	0.0634 (inactive)	0.25	-1.87	-1.25 (inactive)	-0.35	1.09 (inactive)	-0.566 (inactive)	-6.02 (inactive)	0.792 (inactive)	0.0202 (inactive)	0.2 (inactive)	0.334 (inactive)	-0.79	0.113
O=C1C2C=CC(C(O)c3cccs3)N(Nc3ccc([N+](=O)[O-])cc3)C2C(=O)N1c1ccccc1 (stereo not given)	-0.792	-1.01	1.43	-0.752	-0.85	-0.841	-0.728 (inactive)	0.569	-1.46	0.644 (inactive)	0.626	0.348 (inactive)	-0.125 (inactive)	-1.63 (inactive)	0.89 (inactive)	-0.0522 (inactive)	-0.958 (inactive)	-0.0047 (inactive)	-0.182	-0.177
COc1ccc([Si](C)(C)[C@H]2[C@H](CC(=O)N3Cc4ccccc4C[C@H]3CO)O[C@@]3(C(=O)N(C)c4ccccc43)[C@@H]2C)cc1	-0.962	1.43	-1.42	-2.67	-4.05	-0.592	-0.0846 (inactive)	-1.1	-0.748	-0.299 (inactive)	-0.894	-3.38 (inactive)	-1.97 (inactive)	-1.45 (inactive)	-0.695 (inactive)	0.0745 (inactive)	-1.44 (inactive)	-1.38 (inactive)	-2.06	0.119
COc1ccc(C(O)C2C=CC3C(=O)N(C)C(=O)C3N2N(c2ccccc2)c2ccccc2)cc1 (stereo not given)	-0.738	-0.863	0.132	0.513	-0.556	-0.93	-1.3 (inactive)	-0.544	-0.426	-0.691 (inactive)	-0.326	0.405 (inactive)	-1.61 (inactive)	-0.472 (inactive)	0.971 (inactive)	0.279 (inactive)	-0.41 (inactive)	0.0882 (inactive)	-1.29	-0.0772
COC(=O)[C@@]1(Cc2ccc(OC)cc2)[C@H]2c3cc(C(=O)N4CCCC4)n(CCn4cc([N+](=O)[O-])nc4C)c3C[C@H]2CN1C(=O)c1ccccc1	-1.13	0.936	0.0032	-0.0622	-2.16	2.13	-1.03 (inactive)	0.564	-0.693	-0.612 (inactive)	-0.916	0.477 (inactive)	-1.72 (inactive)	-0.329 (inactive)	2.04 (inactive)	-0.123 (inactive)	-0.784 (inactive)	-0.552 (inactive)	-1.65	0.111
